High-throughput results from PubChem.
An excerpt weighted towards active compounds, which were near 8.1% of everything screened.
SW480 rerep = A quantitative high throughput screen for small molecules that induce DNA re-replication in SW480 colon adenocarcinoma cells. SW480 DNA re-replication, Hoechst DNA content imaging, 48 h. Potency, µM (top dose mostly 46.1 µM), actives largely listed as activators. 1.8% of 340,000 active; also: nearly all actives have a fitted effect of over 55% in size
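First, 250 cells per well were seeded. Next, compound or vehicle (23 nL) was pinned in, plates sat 48 hr at 37 C. Finally Hoechst was added for 40 min before fluorescence scanning.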
ELG1 repair inh = qHTS screen for small molecules that inhibit ELG1-dependent DNA repair in human embryonic kidney (HEK293T) cells expressing luciferase-tagged ELG1; HEK293T ELG1-luciferase reporter, luminescence, 16 h; DNA damage induced by 5-fluorouridine; Potency, µM (series often up to 46.1 µM), actives largely listed as inhibitors; AID 504467, 2011; 2.3% of 330,000 active; also: nearly all actives have a fitted effect of over 55% in size
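Cells (2,000 per well) received 5-fluorouridine plus test compound or DMSO and were incubated 16 hr at 37 °C, 5% CO2. Luciferase activity was read by luminescence 30 min after ONE-Glo addition; signal suppression marked inhibition of damage-induced ELG1 function.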
MCF10A rerep = A quantitative high throughput screen for small molecules that induce DNA re-replication in MCF 10a normal breast cells; MCF 10A DNA re-replication, Hoechst nuclear intensity, 48 h; Potency, µM (doses to about 46.1 µM), usual class: activators; 2.9% of 350,000 active; also: nearly all actives have a fitted effect of over 50% in size
KB-V1 MDR tox = qHTS assay for MDR1-selective chemotherapeutics: Primary screen using the drug-selected MDR subline cells KB-V1; KB-V1 MDR cells viability, CellTiter-Glo, 72 h; Potency, µM (highest dose often 46.1 µM), most hits filed as cytotoxic; 3.4% of 400,000 active; AID 1347076, 2019; also: nearly all actives have a fitted effect of over 60% in size
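Compound-treated KB-V1 multidrug-resistant cells, 72 h, 37 degrees C; viability by CellTiter-Glo. Fitted qHTS curves give the values.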
KB-3-1 tox = qHTS assay for MDR1-selective chemotherapeutics: Primary screen using the parental adenocarcinoma cell KB-3-1; KB-3-1 viability, CellTiter-Glo ATP luminescence, 72 h; Potency, µM (series often up to 46.1 µM), most hits filed as cytotoxic; 1.4% of 400,000 active; AID 1347075, 2019; also: nearly all actives have a fitted effect of over 60% in size
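Viability of parental KB-3-1 cells, measured by CellTiter-Glo luminescence, followed a 72 h incubation at 37 °C with pinned compounds in phenol-red-free DMEM containing 10% FBS.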
Each line names hits and unclear results; the compound was inactive in the other large screens; ! = a repeat was not active. Calls follow the shape of the dose curve; as a rule, active = well fitted curve in the direction sought with a large enough effect; inconclusive = small, poorly fitted or top-dose-only effect, or another doubt; inactive = no such curve, though single readings can be large; an effect the other way counts as inactive or inconclusive.

Cc1ccc(NC(=O)C2CCN(S(=O)(=O)c3c(C)noc3/C=C/c3ccco3)CC2)nc1	ELG1 repair inh 15µM, MCF10A rerep inconclusive, KB-V1 MDR tox inconclusive, KB-3-1 tox inconclusive
COC(=O)CSc1nc2c(c(-c3ccco3)c1C#N)CCCC2	MCF10A rerep inconclusive
N#Cc1ccc(-c2nc3ccc(Br)cn3c2Cc2ccccc2)cc1	KB-3-1 tox 21µM (no result: SW480 rerep, ELG1 repair inh, MCF10A rerep)
CN1CCC(C(=O)C(=O)O)C1=O (stereo not given)	none (no result: ELG1 repair inh)
COc1cccc(CN(C)CC(=O)Nc2cccc(S(N)(=O)=O)c2)c1OC	none
Cc1nn(CC(=O)N2CCN(S(=O)(=O)c3ccccc3)CC2)c(C)c1[N+](=O)[O-]	none
COc1ccccc1N1CCN(C(=O)c2cccc(S(=O)(=O)N3CCCCCC3)c2)CC1	ELG1 repair inh 13µM, MCF10A rerep inconclusive, KB-V1 MDR tox inconclusive
CC(OC(=O)c1ccc(Cl)nc1)C(=O)N1CCc2ccccc21 (stereo not given)	KB-V1 MDR tox inconclusive
O=C1c2c(-c3ccc(Br)cc3)noc2CCN1Cc1cn(Cc2cccnc2)nn1	KB-V1 MDR tox 23.1µM, KB-3-1 tox inconclusive (no result: SW480 rerep, ELG1 repair inh, MCF10A rerep)
Cc1ccc(NC(=S)NC(=O)c2ccc(F)cc2)cc1S(=O)(=O)Nc1ccccc1Cl	ELG1 repair inh inconclusive, MCF10A rerep inconclusive, KB-V1 MDR tox inconclusive, KB-3-1 tox 23µM
CC1(Cc2cccc(C(F)(F)F)c2)C(=O)Nc2ccc(-c3ccc(F)c(Cl)c3)cc21 (stereo not given)	none (no result: SW480 rerep, ELG1 repair inh, MCF10A rerep)
COCc1c(C(=O)N2CCN(CCOc3ccccc3)CC2)oc2ccccc12	SW480 rerep inconclusive, KB-V1 MDR tox inconclusive
CC(Nc1nc(-c2cccnc2)nc2ccccc12)c1ccc(F)cc1 (stereo not given)	ELG1 repair inh inconclusive, MCF10A rerep inconclusive, KB-V1 MDR tox 18µM, KB-3-1 tox inconclusive
COc1cc(S(=O)(=O)N2CCN3CCCC3C2)ccc1-n1cnnn1 (stereo not given)	none
Cc1sc2ncnc(N(C)Cc3ccco3)c2c1C	KB-V1 MDR tox inconclusive
c1ccc(-c2nnc(SCc3nc4ccccc4[nH]3)n2Cc2ccco2)nc1	ELG1 repair inh inconclusive, KB-V1 MDR tox 2.6µM
CCCOC(=O)c1[nH]c2c(c1C)C(=O)CC(c1ccc(OC)c(OC)c1)C2 (stereo not given)	KB-V1 MDR tox inconclusive
COc1cc(C(=O)Nc2sc3c(c2C(=O)O)CCC(C)C3)cc(OC)c1OC (stereo not given)	ELG1 repair inh 2.9µM, KB-V1 MDR tox inconclusive, KB-3-1 tox inconclusive
O=C1c2c(-c3ccc(Br)cc3)noc2CCN1Cc1cn(-c2ccc(Cl)cc2)nn1	KB-V1 MDR tox 18.4µM, KB-3-1 tox 20.6µM (no result: SW480 rerep, ELG1 repair inh, MCF10A rerep)
CCc1ccccc1NC(=O)CSC1=C(C#N)C(c2ccc(O)c(OC)c2)C2=C(CCCC2=O)N1 (stereo not given)	SW480 rerep inconclusive, MCF10A rerep 16µM, KB-3-1 tox inconclusive
COC(=O)N/N=C/c1ccc(-c2ccc(Cl)cc2Cl)o1	none
C[C@@H]1CN([C@H](C)CO)C(=O)CCCn2cc(nn2)CO[C@H]1CN(C)S(=O)(=O)c1ccc(-c2ccccc2)cc1	none (no result: SW480 rerep, ELG1 repair inh, MCF10A rerep)
Cc1cc(Oc2ccccc2)nc(NCc2ccccc2)n1	SW480 rerep inconclusive, KB-V1 MDR tox 21µM, KB-3-1 tox 16µM
S=C(Nc1ccccc1)Nc1nc2ccccc2n1CCOc1ccccc1	SW480 rerep inconclusive, MCF10A rerep inconclusive, KB-V1 MDR tox 15µM
CCCC(NC(=O)C(C)Sc1nnnn1C1CC1)c1ccccc1 (stereo not given)	none
Oc1ccc2ccccc2c1/C=N/Nc1ccccc1	ELG1 repair inh inconclusive, KB-3-1 tox inconclusive
COc1ccc(CN(Cc2ccco2)c2cnc(S(C)(=O)=O)nc2C(=O)Nc2ccc(C)c(C)c2)cc1	none (no result: SW480 rerep, ELG1 repair inh, MCF10A rerep)
C=C1C(=O)OC2CC1C(O)CC(C)=CCCC(C)=CC(O)CC2C (stereo not given)	SW480 rerep inconclusive, MCF10A rerep 1.3µM, KB-V1 MDR tox inconclusive, KB-3-1 tox inconclusive (no result: ELG1 repair inh)
Cc1ccc2sc3ccc(NC(=O)c4ccccc4Cl)cc3c(=O)c2c1	SW480 rerep 13µM, MCF10A rerep inconclusive, KB-V1 MDR tox inconclusive, KB-3-1 tox inconclusive
COc1cc(Br)cc(/C=C/c2ccc3cccc(O)c3n2)c1O	ELG1 repair inh 7.3µM, MCF10A rerep 16µM, KB-3-1 tox inconclusive
COc1ccccc1CNC(=O)COC(=O)C1CCN(c2ccc(C(F)(F)F)cn2)CC1	SW480 rerep 4.6µM
